From PubChem BioAssay
Pf growth 48h: P. falciparum growth inhibition at 48 hours (one generation); AID 504832; 310,000 compounds, 5.9% hits; Potency, µM (doses to about 28.7 µM), without a hit: top-dose activity change, negative = inhibition, most hits filed as inhibitors; P. falciparum luciferase growth in erythrocytes, 48 h; note: potency is the fitted concentration of half-maximal effect
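Cell-based growth assay: transgenic P. falciparum expressing firefly luciferase, cultured in red cells within RPMI 1640 containing 0.5% w/v Albumax, 24 mM bicarbonate and gentamycin. A drop in luciferase activity indicates inhibition.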
HCV inh: inhibitors of hepatitis C virus infection. Huh7.5.1 HCVcc-Cre infection, luciferase reporter, 44 h. Potency, µM (top dose mostly 41.8 µM), without a hit: at the highest dose activity change, negative = inhibition, actives largely listed as inhibitors. 340,000 compounds, 3.4% hits; note: potency is the fitted concentration of half-maximal effect
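Antiviral activity was scored by luciferase reporter output from cells infected with HCVcc-Cre (~0.5 moi) in presence of compound, 44 h infection period, cells seeded 1,000/well 4 h prior.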
Pf growth 96h: P. falciparum growth inhibition at 96 hours; P. falciparum luciferase reporter growth, 96 h; Potency, µM (titrated, usually from 28.7 µM), for the others: at the top dose activity change, negative = inhibition, usual class: inhibitors; 320,000 compounds, 6.9% hits; note: potency is the fitted concentration of half-maximal effect
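Two-generation exposure (96 h) targets delayed-death phenotype. Reporter parasites carrying integrated firefly luciferase, in red cells at 2% hematocrit and 0.05% parasitemia final, kept at 37 C, 5% CO2; luminescence loss indicates inhibition.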
HCMV inh: human cytomegalovirus inhibition. HFF cells, HCMV-luciferase reporter, 72 h; stronger effect = lower value. activity change, negative = inhibition, % at 57.5 µM. 410,000 compounds, 4.5% hits; in the data active = activity change below about -60%; inconclusive = no clear call, values can overlap the other calls; inactive = above about -39%
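Two-dose cell screen: HFF monolayers treated with compounds and infected with luciferase-expressing HCMV at 1 PFU/cell, 72 h at 37C, then lysed for luciferase measurement.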
* marks the source's active call; other numbers are inactive results; ! = not confirmed by another sample. Shown are actives, neighbours in structure and some others; about 13% of the full set was active somewhere. Unless noted, calls come from the whole dose curve; as a rule, active = well fitted inhibition curve with a large enough effect; inconclusive = small, poorly fitted or top-dose-only effect, or another doubt; inactive = no such curve, though single readings can be large or run the other way. % is set by controls: 0 for no effect and ±100 for the full control effect.

Cc1ccc(OCC(=O)Oc2cccc(C)c2C)cc1 was read as Pf growth 48h 41.0%, HCV inh 20.4%, Pf growth 96h 11.7µM* and HCMV inh 32.9.
Cc1cc(C)c(C)c(S(=O)(=O)N2CCC(C(=O)Nc3ccncc3)CC2)c1C was read as Pf growth 48h inconclusive, HCV inh -21.8%, Pf growth 96h 13.1µM* and HCMV inh 7.0.
Screening Cc1ccc(S(=O)(=O)N(CC(O)Cn2c3ccccc3c3ccccc32)c2cccc(C(=O)N(C)C)c2)cc1 (configuration not stated) returned HCMV inh -19.3.
CCN(CC)CCCNC(=O)c1ccccc1NC(=O)C1=CSCCO1 was read as Pf growth 48h 4.9%, HCV inh 7.9%, Pf growth 96h 11.0% and HCMV inh -21.3.
`CCn1c(NC(=O)C2CCCCC2)nc2ccccc21` gave Pf growth 48h 10.4µM*, HCV inh inconclusive, Pf growth 96h 350.6% and HCMV inh -7.4.
Cc1ccc(-c2nc3ccccn3c2Nc2ccc3c(c2)OCO3)o1 was read as HCMV inh -101.0*.
Screening Cc1ccc2c(c1)c1c(c(=O)n(Cc3ccccc3)c(=O)n1Cc1cccc(F)c1)n2C returned HCMV inh 30.1.
For O=C(NNC(=O)c1ccccc1C(=O)O)c1ccc(O)cc1 the results were Pf growth 48h 6.5%, HCV inh 12.6µM*, Pf growth 96h -6.3% and HCMV inh -31.8.
For FC(F)(F)c1cc(-c2ccco2)nc(NCc2cccnc2)n1 the results were Pf growth 48h 11.7µM*, HCV inh inconclusive, Pf growth 96h inconclusive and HCMV inh -13.1.
`COc1ccc(-c2cc3nc(C)cc(N)n3n2)cc1` gave Pf growth 48h 139.3%, HCV inh 12.6%, Pf growth 96h 122.0% and HCMV inh 152.7.
COc1ccccc1-c1cc(C(F)(F)F)n2ncc(C(=O)N3CCc4ccccc4C3)c2n1 was read as Pf growth 48h 2.33µM*, HCV inh 11.2µM*, Pf growth 96h inconclusive and HCMV inh -13.4.
For O=C(NCCc1csc(-c2cccnc2)n1)c1ccc(F)c(F)c1 the results were HCMV inh -33.4.
Screening CCOC(=O)c1cnc2c(OC)cccc2c1NCc1cccnc1 returned Pf growth 48h 2.9%, HCV inh -18.4%, Pf growth 96h -8.0% and HCMV inh -62.3*.
For O=C(CSc1nc2c([nH]c3ccccc32)c(=O)n1-c1ccc(F)cc1)N1CCCc2ccccc21 the results were HCMV inh 21.7.
For Cc1cc(N2CCCC2)nc2ccc(NC(=S)NCCCN3CCC(C)CC3)cc12 the results were Pf growth 48h inconclusive, HCV inh 10µM*, Pf growth 96h -23.9% and HCMV inh -88.4*.
`COc1cc2c(cc1OC)C(C)N(C(=O)C(NC(=O)c1ccccc1)C(C)C)CC2` (configuration not stated) gave Pf growth 48h inconclusive, HCV inh inconclusive, Pf growth 96h inconclusive and HCMV inh 64.7.
For O=C(c1cccn1-c1nnc(N2CCCC2)s1)N1CCN(c2ccc(Cl)cc2)CC1 the results were HCMV inh 0.0.
Screening COc1cccc(NC(=O)Cc2c(O)c3ccccc3[nH]c2=O)c1 returned HCV inh 7.5%, Pf growth 96h inconclusive and HCMV inh -10.0.
CC1CCCN(C(=O)C2CCN(S(=O)(=O)c3cccs3)CC2)C1 (configuration not stated) was read as Pf growth 48h inconclusive, HCV inh 5.4%, Pf growth 96h 3.7% and HCMV inh -22.6.
Screening CCC(=NCc1ccc2c(c1)OCO2)c1c(O)n(C)c(=O)n(C)c1=O returned Pf growth 48h 4.9%, HCV inh inconclusive, Pf growth 96h 19.1% and HCMV inh -65.8*.
Cc1cc(C)c(NC(=O)CCCN2CCCC2)c(C)c1 was read as Pf growth 48h 2.2%, HCV inh 8.3%, Pf growth 96h -14.1% and HCMV inh -67.2*.
